Screening data as filed in PubChem BioAssay.
The list is not random: actives were taken first. Their share in the collection is about 6.5%.
LASV entry inh = blocks Lassa virus binding to or entry into cells; Lassa virus pseudotype entry inhibition, cell reporter; Potency, µM (titrated, usually from 37.9 µM), without a hit: top-dose activity change, negative = inhibition, actives largely listed as inhibitors; 1.2% of 300,000 active; AID 540256; calls by dose curve; tested in HEK293 cells; also: potency is read from the fitted curve at half-maximal effect; nearly all actives have a fitted effect of over 50% in size
MARV entry inh = blocks Marburg virus binding to or entry into cells. Marburg virus pseudotyped entry inhibition, cell reporter. Potency, µM (top dose mostly 37.8 µM), inactives show at the highest dose activity change, negative = inhibition, hits mostly inhibitors. 1.8% of 300,000 active. AID 540276; calls by dose curve; tested in HEK293 cells; also: potency is read from the fitted curve at half-maximal effect
HCMV inh = blocks human cytomegalovirus replication; activity change, negative = inhibition, % at 57.5 µM; 4.5% of 410,000 active; HFF cells, HCMV-luciferase reporter, 72 h; hits give low values; in the data active = activity change below about -60%; inconclusive = no clear call, values can overlap the other calls; inactive = above about -39%
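Two compound doses tested in HFFs infected with HCMV-luciferase, MOI 1 PFU/cell, 72 h at 37C. Lysate luminescence read with OneGlo; data normalized against buffer-only and 10uM Salinomycin inhibitor controls.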
FMDV inh = antivirals against foot and mouth disease virus | AID 1159524 | 1.2% of 410,000 active | FMDV antiviral cell-based qHTS | Potency, µM (titrated, usually from 57.9 µM), without a hit: at the highest dose activity change, negative = inhibition, actives largely listed as inhibitors; calls by dose curve; tested in HEK293T cells; also: read-out not given here; potency is read from the fitted curve at half-maximal effect; nearly all actives have a fitted effect of over 45% in size
VACV Venus inh = vaccinia inhibition (Venus reporter). Vaccinia virus Venus reporter expression, fluorescence. Potency, µM (top dose mostly 36.5 µM), for inactives: at the highest dose activity change, negative = inhibition, usual class: inhibitors. 0.46% of 330,000 active. AID 720580; calls by dose curve; tested in A549 cells; also: potency is read from the fitted curve at half-maximal effect; nearly all actives have a fitted effect of over 30% in size
Vaccinia mCherry = inhibitors of vaccinia virus infection (mCherry reporter signal); Vaccinia virus mCherry reporter infection, fluorescence; Potency, µM (doses to about 36.5 µM), without a hit: at the top dose activity change, negative = inhibition, actives largely listed as inhibitors; 0.63% of 310,000 active; calls by dose curve; tested in A549 cells; also: potency is read from the fitted curve at half-maximal effect; nearly all actives have a fitted effect of over 35% in size
The depositor's hits bear a star; [ ] = remark or other dose. % is scaled to controls: 0 for no effect and ±100 for the full control effect.

Results for Cc1ccc(/C=N/n2c(-c3ccccc3)n[nH]c2=S)cc1 ?
HCMV inh: -21; FMDV inh: -14%

What do the screens show for `COc1cc2nc(N3CCN(C(=O)C4COc5ccccc5O4)CC3)nc(N)c2cc1OC` (configuration not stated)?
LASV entry inh: inconclusive; MARV entry inh: 12µM*; HCMV inh: 7; FMDV inh: -18%; VACV Venus inh: -13%; Vaccinia mCherry: -20%

Results for O=C1CCCc2cc(S(=O)(=O)NCC3CCC(C(=O)Nc4ccccc4F)CC3)ccc2N1 (configuration not stated) ?
LASV entry inh: -3%[46.1 µM]; HCMV inh: -14; FMDV inh: -29%; VACV Venus inh: -6%; Vaccinia mCherry: -11%

What do the screens show for `CCCC=CC1C(=O)[C@@H]2O[C@H]2C2(OCC(CC)(CC)CO2)C1CO` (some centres not stated)?
MARV entry inh: -11%[14.2 µM]

How did S=C(NCCN1CCOCC1)Nc1cccc(Cl)c1 do in these assays?
LASV entry inh: 6%; MARV entry inh: inconclusive; HCMV inh: 27; FMDV inh: 8%; VACV Venus inh: -6%; Vaccinia mCherry: -15%

How did COc1cccc(NC(=O)[C@@H]2CC(=O)n3cnnc3S2)c1 do in these assays?
MARV entry inh: 14%

How did COc1cc(CNCC2CCCO2)ccc1OCC(N)=O (configuration not stated) do in these assays?
HCMV inh: 12; FMDV inh: -8%

How did CCn1c(-c2ccccc2F)nc2cc(NC(C)=O)cc(C(=O)N(C)Cc3ccccn3)c21 do in these assays?
FMDV inh: -12%; VACV Venus inh: -24%; Vaccinia mCherry: inactive

Results for CC1CCN(c2oc(/C=C/c3ccc(F)cc3)nc2C#N)CC1 ?
LASV entry inh: 24%[46.1 µM]; MARV entry inh: 7%[46.1 µM]; HCMV inh: -6; FMDV inh: 31%; VACV Venus inh: -8%; Vaccinia mCherry: -16%

How did CN(CCNC(=O)c1ccc(/C=N\O)nc1)Cc1ccccc1 do in these assays?
MARV entry inh: 9%

What do the screens show for `COc1cccc(C2=NS(=O)(=O)N(C)C(C(=O)Nc3cccc(O)c3)=C2)c1`?
LASV entry inh: -27%[46.1 µM]; MARV entry inh: inconclusive; HCMV inh: -7; FMDV inh: -25%; VACV Venus inh: 9%; Vaccinia mCherry: 5%

Results for O=C(Nc1ccc2nc(SCC(=O)N3CCCc4ccccc43)sc2c1)c1ccccc1 ?
LASV entry inh: inconclusive; MARV entry inh: inconclusive; HCMV inh: -30; FMDV inh: 0%; VACV Venus inh: inconclusive; Vaccinia mCherry: inconclusive

How did CC(C)C[C@H]1CN=C(Nc2ccccc2)N1CC1CCC(C(C)(C)C)CC1 (some centres not stated) do in these assays?
FMDV inh: inconclusive; VACV Venus inh: inconclusive; Vaccinia mCherry: 28µM*

What do the screens show for `O=C(OCc1nc2scc(-c3ccccc3)c2c(=O)[nH]1)c1cc([N+](=O)[O-])ccc1Cl`?
LASV entry inh: 0%; MARV entry inh: 13%; HCMV inh: -24; FMDV inh: 40µM*; VACV Venus inh: -8%; Vaccinia mCherry: -15%

What do the screens show for `CC(C)C(=O)NC(c1cccc([N+](=O)[O-])c1)c1ccc2cccnc2c1O` (configuration not stated)?
LASV entry inh: 7.1µM*; MARV entry inh: inconclusive; HCMV inh: -105*; FMDV inh: -11%; VACV Venus inh: 4.5µM*; Vaccinia mCherry: inconclusive

Results for Cc1ccc(N(CC(=O)N2CCN(c3cccc(C)c3C)CC2)S(=O)(=O)c2c(C)nn(C)c2C)cc1 ?
LASV entry inh: inconclusive; MARV entry inh: inconclusive; HCMV inh: -19; FMDV inh: 9%; VACV Venus inh: -24%; Vaccinia mCherry: -25%

Results for Cn1c(=O)c2c(ncn2CC(=O)Nc2ccccc2Sc2ccccc2)n(C)c1=O ?
LASV entry inh: -9%; MARV entry inh: inconclusive; HCMV inh: -76*; VACV Venus inh: -20%; Vaccinia mCherry: -11%

How did COc1ccc(OC)c(Nc2nc(NCc3ccco3)c3ccccc3n2)c1 do in these assays?
LASV entry inh: -9%[46.1 µM]; MARV entry inh: 13µM*; HCMV inh: inconclusive; FMDV inh: inconclusive; VACV Venus inh: -23%; Vaccinia mCherry: -22%
